Reference: the supplement of paper PMC6555819

Key:
Experiment in all cases: PBM binding z-score (relative to random genomic background probes); higher = stronger binding; sequences stand for … in GC…GCGATTGACAGCGTAGAATGAAGG
[1] = system: RARb homodimer (NR concentration 270 nM)
Method in brief: (§1)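 Custom Agilent 4×180K protein-binding microarrays carried double-stranded probes. Their 34-nt variable regions held direct-repeat seeds, single-nucleotide variants, half-site ablations and random human genomic background sequences. Arrays were incubated 1 h with ligand-free nuclear receptor dimers in PBS pH 7.4, 2% milk, 0.02% Triton X-100, 1 mM DTT, 0.2 mg/mL BSA and 0.4 mg/ml salmon testes DNA. Antibodies against each partner (one per run) detected binding, and scanned fluorescence was regression-normalized. Binding z-scores use random background probes as reference.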

[2] = system: RARg:RXRa (NR concentration 270 nM, RXRa partner concentration 90 nM)
Method in brief: as §1

[3] = system: RARg homodimer (NR concentration 270 nM)
Method in brief: as §1

[4] = system: RXRa DBDmut IVT, anti-RXR (DBD mutation: RXRa K156A/R161A, NR concentration 90 nM)
Method in brief: as §1

[5] = system: RXRa homodimer (NR concentration 180 nM)
Method in brief: as §1

[6] = system: THRa:RXRa (NR concentration 90 nM, RXRa partner concentration 90 nM)
Method in brief: as §1

[7] = system: THRa homodimer (NR concentration 90 nM)
Method in brief: as §1

[8] = system: VDR homodimer (NR concentration 270 nM)
Method in brief: as §1

Sequence | PBM binding z-score [1] | PBM binding z-score [2] | PBM binding z-score [3] | PBM binding z-score [4] | PBM binding z-score [5] | PBM binding z-score [6] | PBM binding z-score [7] | PBM binding z-score [8]
ACTTACGGGCCAACGAGGTTATAGCACGCGTATA | 1.08 | 0.977 | 0.949 | 0.889 | 1.01 | 1.76 | 0.399 | 1.31
CCTCGGGGGACAACAGGAGGTCAGAGCTGCCAGA | 3.75 | 4.66 | 4.32 | 0.347 | 2.89 | 3.22 | 1.07 | 1.19
TCTGCTAGATCAGTTGGTCAGCTAACGAGCTGCC | -0.799 | -0.667 | -0.644 | -0.256 | -0.419 | -1.77 | -1.48 | -1.49
ATACCAAGGTGATCGTGAGGTCATTGATACTAAC | 4.17 | 4.94 | 3.31 | 1.63 | 3.99 | 4.6 | 4.6 | 4.77
TCATATAGGTAAACAGGTGAAACTCCGTAAGTTA | 0.92 | 0.806 | 0.575 | 1.37 | 1.47 | 0.984 | 0.268 | 0.307
TTACCAAGGTGAAATGTCGTTGATGCACGCCTTG | 0.644 | 0.864 | 0.648 | 0.115 | 1.16 | 1.82 | 0.71 | -0.183
GCGTATAGGTAATACAAGGTGAAAGTCCGATTGT | 0.95 | 0.423 | 0.499 | 0.141 | 0.647 | 4.35 | 1.03 | 0.00145
GCAGACAGGTGAAACGCGGGTAACTCAGGGTGGC | 0.366 | 0.785 | 0.319 | -0.6 | 0.631 | 1.64 | -0.533 | -0.362
CAAACTAGGTCAAAGGTGAAAGTCGAGCCAACCA | 3.44 | 6.43 | 4.84 | 2.14 | 7.81 | 3.65 | 1.03 | 1.05
CAATCTAGGTCAAGAGGTCAAAGTCCGCTTCCCG | 5.66 | 8.19 | 7.48 | 2.79 | 8.19 | 4.5 | 2.95 | 5.19
CGAACTAGGCCAGAACAGGACAGTGAAGGATGAT | 0.156 | 0.158 | 0.409 | 0.019 | 0.291 | 0.634 | -0.576 | -0.245
ACTAGTTAGTCAGCTGAGGTCACACACAATTCGG | 4.4 | 3.65 | 3.31 | 1.91 | 4.01 | 4.76 | 5.46 | 3.81
CCGACTGTGGCAAAGGTTACCATACTCAGTACGA | 2 | 2.04 | 1.17 | 0.804 | 2.6 | 1.4 | 0.0506 | 0.185
ATCGAAAGGTCGACGGGGTGAGTATACACCGTTT | 3.14 | 4.6 | 4.63 | 1.61 | 5.07 | 3.57 | 0.568 | 1.7
CGTCCAAGGTCAGAGAGGTAAGTGAATGCCGAGT | 3.27 | 4.7 | 5.39 | 2.67 | 3.85 | 3.5 | 1.8 | 1.71
AATACAGGGTCATCGTAGGCTAGAGTACGCACAG | 3.49 | 5.66 | 5.17 | 3.57 | 6.87 | 4.05 | 1.63 | 4.03
TCTAGTAGTTGATTAGGGCAACCGAAACAGCGGA | 0.439 | 0.0761 | -0.0123 | 0.339 | 0.492 | 0.48 | -0.325 | -0.315

Sequence | PBM binding z-score [1] | PBM binding z-score [2] | PBM binding z-score [3] | PBM binding z-score [4] | PBM binding z-score [5] | PBM binding z-score [6] | PBM binding z-score [7] | PBM binding z-score [8]
TATACAGGGTCAAAGGCCAGAGTTCGAATGTCGA | 3.91 | 5.81 | 5.41 | 3.27 | 7.53 | 3.61 | 1.03 | 4.77
TCTCGGAGGACACGAAGGTCAGGGCTTTCCAGAG | 4.09 | 3.4 | 3.91 | 0.802 | 2.43 | 3.13 | 1.27 | 1.16
ACTAGCTGGTCAGCTGAGGTCACACACAATTCGG | 4.27 | 4.27 | 4.18 | 0.848 | 4.03 | 5.12 | 4.71 | 3.25
AACACAGGGTCACTAGGCCAGAGTAGGTACGAAT | 3.3 | 5.06 | 4.83 | 2.79 | 5.24 | 3.3 | 1.02 | 2.44
TAGCCTAGGTCTTTGGGCCAGTATAGTACGCATC | -0.337 | -0.253 | -0.164 | -0.783 | -0.392 | -0.218 | -0.674 | -0.826
ATACCAAGGTGATTGTGAGGTCGTTGATACTAAC | 2.03 | 2.19 | 1.08 | 1.27 | 1.59 | 3.66 | 2.94 | 3.33
TCGAGTGGGTTAGGGGCATTCAGAATGGCGTCGA | 1.21 | 0.178 | -0.204 | 0.231 | 0.603 | 1.23 | 0.84 | 1.54
CGTCCAAGGTCAAGGTTAGTGAAAGAGACTCGAA | 4.33 | 5.94 | 6.75 | 3.28 | 5.75 | 3.98 | 2.66 | 1.85
CCTACTGGGGCAAGGTCATTGATCAGTCAAAGCA | 3.3 | 4.12 | 3.61 | 1.28 | 3.54 | 3.25 | 1.6 | 3.27
CTCGAAAGGTCGTGCCCAGGTGAGTATACCAAAC | 2.89 | 5.31 | 3.78 | 1.72 | 5.09 | 3.87 | 0.947 | 1.31
CGAAGTAGGTCAGAACAGGACAGTGAAGGATGAT | 2.04 | 2.23 | 3.23 | 0.286 | 1.37 | 3.52 | 0.146 | 0.1
AGAACGAGGGCACGCTGAGTTGACAGCAGAGTAG | 1.43 | 2.35 | 2.33 | 1.6 | 1.73 | 2.16 | -0.174 | 1.79
TCTATTAGTTGATTAAGGCAACCGAAACAGCGGA | -0.49 | 0.163 | 0.201 | 1.35 | 0.349 | 0.746 | 0.601 | 0.261
AATACACGGTCACTAGGCCAGAGTAGGTACGAAT | 1.85 | 1.78 | 2.19 | 0.0529 | 0.672 | 0.48 | -0.267 | 0.314
ACAGACAGGTGATGAACGTAACTCAGGCTATCAT | 0.0133 | 0.303 | 0.489 | 0.0589 | 0.363 | 0.000937 | -0.114 | -0.513
TCATATTGGTAAATGCTAGGTGAAAGTCCGATCT | 0.619 | 0.03 | 0.0161 | 1.7 | 0.255 | 0.808 | 0.878 | 0.578
GGGACTGGGGCATCAGCAGGTTACCATAACTTAA | 1.91 | 1.51 | 1.03 | -0.52 | 0.556 | 1.66 | 1.46 | 0.605
